# From the supplement of paper PMC8728848
# The entries come from a sample that favours the strongest signals as a whole.
# B1: FimA-N2 (Actinomyces oris) (protein)
# chain: MHHHHHHSSGVDLGTENLYFQSNAWIYDVNVYPKNEAIDVDKTIQAQKLNGYGVGSLIKFPVESTAPTLDAKSFYKYFQLKDTLDERLSEVTATDVSLEGTPLQPTDYKVETKQQTVTVTFTAEGLKKIKAAPGKKVSAVFQGKVTKAGNGAITNRAQVISDTLYAEQPPTPETPPTDPENPPTSDEVISRWGDLSIKKVDTHQQGQTKA
# Key:
# Experiment in all cases: glycan array binding signal (z-score within array); higher = stronger binding
# Conditions in all cases: glycan notation: IUPAC condensed, linker removed
# [1] = molecular target: Gal3S(b1-4)GlcNAc
# Method in brief: (§1)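 Glycan array data were curated from 3228 arrays in the Consortium for Functional Glycomics database and kept only where the protein sequence was available. Glycan names were converted to IUPAC-condensed notation, and columns mapping to the same glycan were averaged. The binding signal is a within-array Z-score, averaged across arrays of the same protein sequence at different concentrations or buffers and across linkers. Negative Z-scores can be read as non-binding.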
# [2] = molecular target: Gal3S(b1-4)[Fuc(a1-3)]Glc6S
# Method in brief: as §1
# [3] = molecular target: Gal4S(b1-4)GlcNAc
# Method in brief: as §1
# [4] = molecular target: Gal6S(b1-4)Glc6S
# Method in brief: as §1
# [5] = molecular target: GalNAc(b1-3)Gal
# Method in brief: as §1
# [6] = molecular target: GalNAc(b1-3)Gal(a1-4)Gal(b1-4)GlcNAc(b1-3)Gal(b1-4)Glc
# Method in brief: as §1
# [7] = molecular target: GalNAc3S(b1-4)GlcNAc3S
# Method in brief: as §1
# [8] = molecular target: GalNAc4S6S(b1-4)GlcNAc
# Method in brief: as §1
# [9] = molecular target: Glc(a1-6)Glc(a1-6)Glc
# Method in brief: as §1
# [10] = molecular target: GlcA(b1-3)GlcNAc
# Method in brief: as §1
# [11] = molecular target: GlcNAc(b1-2)[GlcNAc(b1-4)]Man(a1-3)[GlcNAc(b1-4)][GlcNAc(b1-2)[GlcNAc(b1-6)]Man(a1-6)]Man(b1-4)GlcNAc(b1-4)[Fuc(a1-6)]GlcNAc
# Method in brief: as §1
# [12] = molecular target: GlcNAc(b1-3)Gal(b1-4)GlcNAc
# Method in brief: as §1
# [13] = molecular target: GlcNAc(b1-3)Gal(b1-4)GlcNAc(b1-3)Gal(b1-4)GlcNAc(b1-2)Man(a1-3)[GlcNAc(b1-3)Gal(b1-4)GlcNAc(b1-3)Gal(b1-4)GlcNAc(b1-2)Man(a1-6)]Man(b1-4)GlcNAc(b1-4)[Fuc(a1-6)]GlcNAc
# Method in brief: as §1
# [14] = molecular target: Man(a1-2)Man(a1-3)Man
# Method in brief: as §1
# [15] = molecular target: Neu5Ac(a2-3)Gal(b1-4)GlcNAc
# Method in brief: as §1
# [16] = molecular target: Neu5Ac(a2-3)Gal(b1-4)GlcNAc(b1-2)[Neu5Ac(a2-3)Gal(b1-4)GlcNAc(b1-6)]Man(a1-6)[Neu5Ac(a2-3)Gal(b1-4)GlcNAc(b1-2)Man(a1-3)]Man(b1-4)GlcNAc(b1-4)GlcNAc
# Method in brief: as §1
# [17] = molecular target: Neu5Ac(a2-3)Gal(b1-4)GlcNAc(b1-2)[Neu5Ac(a2-3)Gal(b1-4)GlcNAc(b1-6)]Man(a1-6)[Neu5Ac(a2-3)Gal(b1-4)GlcNAc(b1-2)Man(a1-3)][GlcNAc(b1-4)]Man(b1-4)GlcNAc(b1-4)GlcNAc
# Method in brief: as §1
# [18] = molecular target: Neu5Ac(a2-3)Gal(b1-4)GlcNAc(b1-3)Gal(b1-4)GlcNAc(b1-2)Man(a1-3)[Neu5Ac(a2-3)Gal(b1-4)GlcNAc(b1-3)Gal(b1-4)GlcNAc(b1-2)Man(a1-6)]Man(b1-4)GlcNAc(b1-4)GlcNAc
# Method in brief: as §1
# [19] = molecular target: Neu5Ac(a2-3)Gal(b1-4)GlcNAc(b1-6)GalNAc
# Method in brief: as §1
# [20] = molecular target: Neu5Ac(a2-3)Gal(b1-4)[Fuc(a1-3)]GlcNAc(b1-6)[Gal(b1-3)]GalNAc
# Method in brief: as §1
# [21] = molecular target: Neu5Ac(a2-3)[Neu5Ac(a2-6)]GalNAc
# Method in brief: as §1
# [22] = molecular target: Neu5Ac(a2-6)Gal(b1-4)Glc
# Method in brief: as §1
# [23] = molecular target: Neu5Ac(a2-6)Gal(b1-4)GlcNAc(b1-2)Man(a1-3)[GlcNAc(b1-4)][Neu5Ac(a2-6)Gal(b1-4)GlcNAc(b1-2)Man(a1-6)]Man(b1-4)GlcNAc(b1-4)GlcNAc
# Method in brief: as §1
# [24] = molecular target: Neu5Ac(a2-6)Gal(b1-4)GlcNAc(b1-2)Man(a1-3)[Neu5Ac(a2-6)Gal(b1-4)GlcNAc(b1-2)Man(a1-6)]Man(b1-4)GlcNAc(b1-4)GlcNAc
# Method in brief: as §1
# [25] = molecular target: Neu5Ac(a2-6)Gal(b1-4)GlcNAc(b1-2)Man(a1-6)Man(b1-4)GlcNAc(b1-4)GlcNAc
# Method in brief: as §1
# [26] = molecular target: Neu5Ac(a2-6)Gal(b1-4)GlcNAc(b1-2)Man(a1-6)[Gal(b1-4)GlcNAc(b1-2)Man(a1-3)]Man(b1-4)GlcNAc(b1-4)GlcNAc
# Method in brief: as §1
# [27] = molecular target: Neu5Ac(a2-6)Gal(b1-4)GlcNAc(b1-2)Man(a1-6)[GlcNAc(b1-2)Man(a1-3)]Man(b1-4)GlcNAc(b1-4)GlcNAc
# Method in brief: as §1
# [28] = molecular target: Neu5Ac(a2-6)Gal(b1-4)GlcNAc(b1-3)Gal(b1-4)GlcNAc(b1-6)[Gal(b1-3)]GalNAc
# Method in brief: as §1
# [29] = molecular target: Neu5Ac(a2-6)GlcNAc(b1-4)GlcNAc(b1-4)GlcNAc
# Method in brief: as §1
# [30] = molecular target: Neu5Ac(a2-8)Neu5Ac(a2-3)Gal(b1-4)GlcNAc
# Method in brief: as §1
# [31] = molecular target: Neu5Ac(a2-8)Neu5Ac(a2-3)[GalNAc(b1-4)]Gal(b1-4)Glc
# Method in brief: as §1
# [32] = molecular target: Neu5Gc(a2-3)Gal(b1-4)GlcNAc(b1-3)Gal(b1-4)GlcNAc(b1-2)Man(a1-3)[Neu5Gc(a2-3)Gal(b1-4)GlcNAc(b1-3)Gal(b1-4)GlcNAc(b1-2)Man(a1-6)]Man(b1-4)GlcNAc(b1-4)GlcNAc
# Method in brief: as §1
binder,measurement,setting,value
B1,glycan array binding signal (z-score),[1],2.69
same,glycan array binding signal (z-score),[2],3.08
same,glycan array binding signal (z-score),[3],3.9
same,glycan array binding signal (z-score),[4],-0.257
same,glycan array binding signal (z-score),[5],2.41
same,glycan array binding signal (z-score),[6],1.53
same,glycan array binding signal (z-score),[7],0.248
same,glycan array binding signal (z-score),[8],-0.331
same,glycan array binding signal (z-score),[9],-0.88
same,glycan array binding signal (z-score),[10],0.654
same,glycan array binding signal (z-score),[11],-0.355
same,glycan array binding signal (z-score),[12],0.299
same,glycan array binding signal (z-score),[13],-0.07
same,glycan array binding signal (z-score),[14],0.075
same,glycan array binding signal (z-score),[15],-0.301
same,glycan array binding signal (z-score),[16],-0.853
same,glycan array binding signal (z-score),[17],-0.874
same,glycan array binding signal (z-score),[18],-0.355
same,glycan array binding signal (z-score),[19],1.38
same,glycan array binding signal (z-score),[20],1.73
same,glycan array binding signal (z-score),[21],-1.07
same,glycan array binding signal (z-score),[22],0.148
same,glycan array binding signal (z-score),[23],-1.7
same,glycan array binding signal (z-score),[24],0.297
same,glycan array binding signal (z-score),[25],-0.759
same,glycan array binding signal (z-score),[26],-1.01
same,glycan array binding signal (z-score),[27],0.589
same,glycan array binding signal (z-score),[28],-0.597
same,glycan array binding signal (z-score),[29],0.675
same,glycan array binding signal (z-score),[30],-0.815
same,glycan array binding signal (z-score),[31],-1.37
same,glycan array binding signal (z-score),[32],-0.144
